Assay outcomes deposited in PubChem by several laboratories.
The list is not random: actives were taken first. Their share in the collection is about 13%.
Lmaj promast: Leishmania major promastigote growth inhibition, primary screen. Leishmania major promastigotes, resazurin fluorescence viability. inhibition, % at 10 µM. actives 9% (n = 200,000); in the data active means inhibition above about 50%;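 further: promastigotes grown with compound for 44 hours at 28 °C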
WT yeast gro inh: growth inhibition of WT strain, primary screen, mitochondrial fusion inhibitor project, WT and mutant strains, chemical genetic; AID 1362, 2008; actives 2.1% (n = 190,000); inhibition, % at 10 µM; mitochondrial fusion phenotypic screen; in the data active means inhibition above about 58%; tested in S. cerevisiae
CHOP inhibitor: inhibitors of CHOP promoter induction, primary screen, cell-based, unfolded protein response, luciferase reporter; actives 3.8% (n = 220,000); CHO-K1 CHOP-promoter luciferase, tunicamycin-induced, 15-18 h; inhibition, % at 10 µM; AID 2732, 2010;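 active means compounds that reduced the stress-induced luciferase reporter signal by more than about 70% of percent inhibition, limit read from the data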;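 further: 0% = tunicamycin plus vehicle and 100% = wells without tunicamycin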
RAM network inh: inhibitors of the yeast RAM network, primary screen, dse1pr::URA3 reporter, 5-FOA selection. S. cerevisiae dse1pr::URA3 reporter, 5-FOA growth OD615, 2 d; analog-sensitive cbk1-as2 kinase mutant strain. inhibition, % at 50 µM. actives 1.8% (n = 190,000). AID 868, 2007;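 active means inhibition above a set limit, 3 SD over mean compound inhibition, cut at about 8.4% in these data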;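 further: 0% = DMSO-only wells with no growth and 100% = 10 µM 1-NA-PP1 full growth; inhibition rescues growth on 5-FOA so higher OD means more RAM inhibition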
Active calls of the source: *; · = no result given.

SMILES	Lmaj promast	WT yeast gro inh	CHOP inhibitor	RAM network inh
Cc1cc(=O)n2c3ccccc3n(CC(O)CN3CCN(Cc4ccccc4)CC3)c2c1C#N (centres undefined)	·	·	-4	·
O=C1/C(=C\c2cccnc2)Sc2ccccc21	100*	15	-29	-1
O=C(COC(=O)/C=C/c1ccco1)Nc1cccc([N+](=O)[O-])c1	-4	9	7	2
COc1ccc(S(=O)(=O)N2CCCCC2)cc1NC(=O)CN(C)C1CCCCC1	4	3	18	1
c1cnc(SCCOc2cccc3ccccc23)nc1	3	44	76*	2
CCn1cc(CNC(=O)c2cccc([N+](=O)[O-])c2)cn1	89*	-6	-5	1
O=C(NC(=S)NCC1CCCO1)c1ccc([N+](=O)[O-])cc1 (centres undefined)	52*	4	-6	2
Cc1ccccc1NC(=S)N(CCCN1CCC(C)CC1)Cc1ccco1	13	3	1	0
Cc1ccc(-n2[nH]c3c4c(ccc3c2=O)C(=O)c2ccccc2C4=O)cc1	-4	2	47	-1
C=CCOc1ccc(/C=N/NC(=O)CN2CCOCC2)cc1OCC	-5	-20	15	2
COc1ccc(CN2CCN(C(=O)c3ccco3)CC2)cc1OC	-4	-9	-4	1
Cc1ccc(C2=NN(C(=S)Nc3ccccc3)C(c3ccco3)C2)cc1 (centres undefined)	56*	17	20	2
O=C(O)CCC(=O)NCc1c(Cl)cccc1Sc1ccc(Cl)cc1	·	·	16	·
O=C(Nc1cc(Cl)ccc1Cl)C1CC(=O)N(c2ccc(Br)cc2)C1 (centres undefined)	-8	10	70*	4
CCc1nnc(N2C(=O)c3ccc(Oc4ccc([N+](=O)[O-])cc4)cc3C2=O)s1	-8	-18	48	1
Fc1ccccc1CNc1cc(Cl)cc(Cl)c1	2	38	90*	2
COc1ccc(C(=O)OCn2nnc3ccccc3c2=O)cc1[N+](=O)[O-]	-4	1	-3	2
NC(=O)c1cnn(-c2cc(Oc3ccccc3)ncn2)c1N	-11	-22	-46	1
O=C(COc1ccccc1CNCc1ccccc1)Nc1ccccc1	38	-2	30	2
N#Cc1ccc(C(=O)Nc2nnc(-c3cccs3)o2)cc1	98*	11	7	3
COCCOC(=O)c1c(NC(=O)CN2CCCc3ccccc32)sc(C(N)=O)c1C	22	5	18	11*
CCNc1c2c3c(cccc3n(C)c1=O)C(=O)c1ccccc1-2	10	8	57	0
COc1ccc(/C=C2\SC(=O)N=C2N)cc1OC	53*	-3	2	4
CCc1ccc(OCC2c3cc(OC)c(OC)cc3CCN2C(=S)NC)cc1 (centres undefined)	33	75*	1	6
COc1ccc2[nH]cc(S(=O)(=O)c3ccc(C(C)C)cc3)c(=O)c2c1	-7	-3	1	4
SMILES	Lmaj promast	WT yeast gro inh	CHOP inhibitor	RAM network inh
CCOc1ccc(NS(=O)(=O)c2cnc(Cl)c(Cl)c2)cc1	-2	71*	15	-1
CNc1nc(C)nc(-n2nc(C)cc2C)n1	-6	5	28	1
CN(C)c1ccc(-c2ccc([C@H]3[C@@H]4C=CCC[C@@]4(C)C(=O)N3Cc3ccccc3)c(F)c2)cc1	·	·	39	·
COc1ccc(Nc2ccc3c(c2)=NC2(CCCCC2)[N+]=3[O-])cc1	101*	30	-36	8.9*
O=C(Nc1cccc(S(=O)(=O)N2CCCCC2)c1)Nc1ccc(Cl)cc1Cl	60*	82*	88*	5
CCOc1ccccc1OCC(O)CNC (centres undefined)	-5	41	72*	1
O=C(CSc1nnc(-c2cccs2)o1)Nc1cccc(S(=O)(=O)N2CCCCC2)c1	51*	-19	0	2
Cc1sc(NC(=O)C2C3CCC(C3)C2C(=O)O)c(C(N)=O)c1-c1ccc(C(C)(C)C)cc1 (centres undefined)	57*	14	26	2
Cc1cccc(-n2c(C)cc(/C=N/NC(=O)c3cccc([N+](=O)[O-])c3C)c2C)c1	64*	14	50	1
C/C(CCS(=O)(=O)c1ccccc1)=N/O	6	6	10	0
C=CCN(CC=C)CCOc1cccc(Oc2ccccc2)c1	97*	50	87*	2
CCOC(=O)c1c(NC(=O)C2CCCO2)sc(C(N)=O)c1C (centres undefined)	6	3	1	0
CCc1ccc(NC(=O)CCc2nc3cccnc3n2Cc2ccc(OC)cc2)cc1	7	5	92*	1
O=C(CCN=C1NS(=O)(=O)c2ccccc21)N1CCc2ccccc2C1	2	-4	-1	1
Cc1ccc(NC(=O)CN2CCN(CCN=CC3=C(O)CC(c4ccc(C)cc4)CC3=O)CC2)cc1 (centres undefined)	-3	-10	9	1
O=C(COc1c(Br)cc(Br)c2cccnc12)N1CCCCC1	5	23	26	-1
COc1ccc(Cl)cc1NC(=O)C(C)Sc1n[nH]c(N)n1 (centres undefined)	8	7	10	0
CCCc1cc(=O)[nH]c(SCC(=O)c2ccc3c(c2)NC(=O)CO3)n1	·	·	12	·
CCCCC(=O)NC(=S)Nc1ccccc1N1CCCCC1	9	65*	64	-1
CCOc1ccc(N(CC(=O)Nc2ccc(C)cc2)S(=O)(=O)c2c(C)[nH]c(=O)[nH]c2=O)cc1	·	·	11	·
COc1ccc(-c2cc(C3CCN(Cc4ccc([N+](=O)[O-])cc4)CC3)[nH]n2)cc1	56*	-6	36	-2
CC(Oc1ccc2oc3ccccc3c2c1)C(=O)NC12CC3CC(CC(C3)C1)C2 (centres undefined)	11	67*	28	5
COC(=O)c1cc2sccc2n1Cc1nc(-c2ccc(Cl)cc2)oc1C	6	3	14	3
Cc1cc(-c2nn(-c3ccccc3F)cc2CNCCc2cnccn2)c(C)s1	16	2	17	1
CN(C)C(=O)CSc1nnc(-c2ccncc2)n1Cc1ccco1	-6	1	9	0
SMILES	Lmaj promast	WT yeast gro inh	CHOP inhibitor	RAM network inh
CCC(=O)n1nc(NCc2ccccc2OC)nc1NCc1ccccc1OC	-3	14	76*	9.2*
COC(=O)c1cc(=O)n(Cc2ccc3c(c2)OCO3)c(=Nc2ccccc2)s1	82*	2	-37	2
CCOC(=O)N1CC=C2C(C#N)=C(N)C(C#N)(C#N)[C@H](c3ccc(OCC)c(OCC)c3)[C@H]2C1	14	-3	-5	3
O=C(Nc1ccc(N=Nc2ccccc2)cc1)c1ccccc1Cl	-8	-6	46	2
CCN=C(Nc1cccc(F)c1)SC1CC(=O)N(c2ccc(OC)cc2)C1=O (centres undefined)	23	10	90*	3
c1ccc(C2=Nn3c(nnc3-c3ccco3)SC2)cc1	7	14	-2	9.3*
Cc1cnc(CN2CCCC(C(=O)c3ccc4c5c(cccc35)CC4)C2)[nH]1 (centres undefined)	99*	51	55	2
CC(C)c1ccc(OCC(=O)NC2=NCCS2)cc1	-7	-7	0	1
Cc1nc(Nc2cccc(C(C)O)c2)c2nnn(Cc3ccc(F)cc3)c2n1 (centres undefined)	26	1	9	2
CCC1=Nc2cc(C(=O)O)ccc2Sc2ccccc21	-8	0	-1	3
